79 compounds from the supplement of paper PMC10941209 can be followed below.

Unmarked numbers belong to inactive results.

The test system of the assay is Toxoplasma gondii RH 2F1 tachyzoites (intracellular in HFF). In words: parasite survival relative to DMSO control; higher = less antiparasitic activity, active = 20 or less. Particulars: 1 µM; 72 h. In outline: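 Parasite survival was taken as the CPRG signal relative to DMSO-treated infected wells, given as a percentage. To obtain it, HFF cells (5 × 10^3 cells/well, 96-well plates) were infected for 3 h in D2 medium with 5 × 10^3 β-galactosidase-expressing Toxoplasma gondii RH-2F1 tachyzoites, then exposed to compound at 1 μM for 72 h at 37°C in 5% CO2. Absorbance at 570 nm was measured 30 min after CPRG was added to lysed cells, and 2 or more biological replicates were run.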

Consider `NCC(=O)Nc1ccc(-n2nc(C(F)(F)F)cc2-c2ccc3c(ccc4ccccc43)c2)cc1`, for which the parasite survival is 13.7% (active).
As to `COc1ccc(C)cc1NC(=O)c1ccc(S(=O)(=O)N2CCCCC2)cc1`, the parasite survival was 60%.
For `CN1C(=O)C(c2ccccc2)C(=O)N(c2ccccc2)c2cc(C(F)(F)F)ccc21` (centres undefined), the parasite survival was 79.5%.
Regarding `O=C(NC12CC3CC(CC(C3)C1)C2)c1cc2ccccc2[nH]1`, the parasite survival is 14.7% (active).
As to `O=C(NN1C(=O)[C@@H]2[C@@H]3C=C[C@@H]([C@H]4C[C@@H]34)[C@@H]2C1=O)c1ccc(C(F)(F)F)cc1`, the parasite survival is 66.1%.
The result for `COc1c(F)c(F)cc2c(=O)c(C(=O)O)cn(C3CC3)c12` reads 63.8%; that for `COc1ccc(C(C)(C)C)cc1NC(=O)C(=O)c1ccc(OCCN2CCOCC2)c2ccccc12`, 45.8%; that for `NC1(C(=O)O)CCP(=O)(O)CC1` (centres undefined), 77.4%.
For `NC(=O)c1[nH]c2ccc(S(N)(=O)=O)cc2c1-c1ccccc1`, the parasite survival was 72.1%.
Regarding `CC1(C)CC(NC(=O)C(=O)Nc2ccc(Cl)cc2)CC(C)(C)N1`, the parasite survival is 69.9%.
Turning to `NC(=O)C(c1ccccc1)(c1ccccc1)[C@H]1CCCN(CCc2ccc3c(c2)CCO3)C1`, the parasite survival was 67%.
On to `CN(C)CCNC(=O)c1cccc2cccnc12`, for which the parasite survival is 62%.
Consider `CC[C@@H](CO)NCCN[C@@H](CC)CO`, for which the parasite survival is 55.4%.
As for `O=C(NCCN1CCCCC1)c1cccc(C(F)(F)F)c1`, the parasite survival is 67.5%.
For the compound `CC(C)Oc1ccc(-c2nc(-c3cccc4c3CC[C@@H]4NCCO)no2)cc1C#N`, the parasite survival was 41.9%.
For `CC(Oc1ccc(Cl)cc1Cl)C(=O)NCc1ccc2c(c1)OCO2` (centres undefined), the parasite survival was 31.2%.
`Fc1ccc2c(/C=C/c3nnn[nH]3)c[nH]c2c1`: the parasite survival is 47.3%.
For the compound `O=S(=O)(NCB(O)O)c1ccc(-c2nnn[nH]2)cc1C(F)(F)F`, the parasite survival was 34.1%.
With `O=S(=O)(NCB(O)O)c1cc2c(Cl)ccc(Cl)c2s1`, the parasite survival was 54.4%.
The result for `NC[C@H]1OB(O)c2c(OCCCO)cccc21` reads 54.2%; that for `Nc1nc(O)c2ncn([C@@H]3O[C@H](CO)[C@@H](O)[C@H]3F)c2n1`, 75.9%; that for `Nc1c(C(=O)NCc2ccco2)c2nc3ccccc3nc2n1CCN1CCCCC1`, 37%.
The result for `CCN(CC)CCCC(C)Nc1ccnc2cc(Cl)ccc12` (centres undefined) reads 70.6%.
On to `O=C(NCc1cccc2ccccc12)c1cccs1`, for which the parasite survival is 32%.
Regarding `O=c1oc2ccc(Br)cc2cc1CSc1ncc[nH]1`, the parasite survival was 63.6%.
On to `O=C1NC(=S)N/C1=C\c1cc(Br)cc(Br)c1O`, for which the parasite survival was 71.6%.
The result for `CC[C@@H]1C(=O)OC[C@@H]1Cc1cncn1C` reads 45.1%.
For the compound `O=C(CC1Sc2ncnn2C1=O)Nc1ccc(Br)cc1` (centres undefined), the parasite survival is 28.1%.
The result for `COC(=O)Nc1nc2cc(Sc3ccccc3)ccc2[nH]1` reads 25.4%; that for `Cc1ccn2c(C(=O)NCc3ccccc3)c(C)nc2c1`, 49.6%.
Turning to `C=CCc1cc(Cc2cnc(N)nc2N)cc(OC)c1O`, the parasite survival is 29.8%.
`NC(=O)[C@@H]1CC[C@@H]2CN1C(=O)N2OS(=O)(=O)O`: the parasite survival was 39%.
In the case of `NC(=O)c1cnc2ccc(S(=O)(=O)c3ccccc3)cc2c1Nc1ccc(O)cc1`, the parasite survival was 43%.
As to `[N-]=[N+]=N[C@H]1C[C@H](n2ccc(=O)[nH]c2=O)O[C@@H]1CO`, the parasite survival is 73.1%.
Regarding `CC(C)(C)c1cc(C(=O)/C(C#N)=N/Nc2cccc(Cl)c2)no1`, the parasite survival was 37.6%.
For `CCOC(=O)/C=C/[C@H](C[C@@H]1CCNC1=O)NC(=O)[C@@H](CC(=O)[C@@H](NC(=O)c1cc(C)on1)C(C)C)Cc1ccc(F)cc1`, the parasite survival was 48.2%.
`O=C(O)COc1cccc2c1CC[C@](O)(COC(=O)N(c1ccccc1)c1ccccc1)C2`: the parasite survival was 76.3%.
For `CC[C@H](NC(=O)[C@H](C)NC)C(=O)N1C[C@@H](O)C[C@H]1Cc1c(-c2[nH]c3cc(F)ccc3c2C[C@@H]2C[C@H](O)CN2C(=O)[C@H](CC)NC(=O)[C@H](C)NC)[nH]c2cc(F)ccc12`, the parasite survival was 8.15% (active).
On to `CC[C@H]1OC(=O)[C@H](C)[C@@H](O[C@H]2C[C@@](C)(OC)[C@@H](O)[C@H](C)O2)[C@H](C)[C@@H](O[C@@H]2O[C@H](C)C[C@H](N(C)C)[C@H]2O)[C@](C)(O)C[C@@H](C)C(=O)[C@H](C)[C@@H](O)[C@]1(C)O`, for which the parasite survival was 13.9% (active).
The result for `O=C(Cc1ccccc1F)Nc1nc2ccccc2[nH]1` reads 38.1%.
As for `CCCc1ccc(-c2cc3cn([C@H]4C[C@H](O)[C@@H](CO)O4)c(=O)nc3o2)cc1`, the parasite survival is 61.6%.
The result for `CC(C)Oc1cccc(NC(=O)c2ccccc2C(F)(F)F)c1` reads 74.1%.
The result for `CCc1cc(O)c(Oc2ccc(C(N)=O)cc2F)cc1F` reads 71.5%; that for `CCCCOC(=O)Nc1cc2nc(C3CCCCC3)[nH]c2cc1N(CC)CC`, 5.06% (active); that for `Nc1cnn(C2OC(CO)C(O)C2O)c(=O)n1` (centres undefined), 76.2%.
For `N#CCN1C(=O)COc2cc(F)c(N3C(=O)c4ccccc4C3=O)cc21`, the parasite survival is 67.4%.
Regarding `COc1ccc(C2=CC(c3c(F)cccc3Cl)n3ncnc3N2)cc1` (centres undefined), the parasite survival is 71.5%.
As to `COc1ccc(C[C@@H](C)[C@@H](C)Cc2ccc(OC)c(OC)c2)cc1OC`, the parasite survival was 77.7%.
On to `CCc1nc(N)nc(N)c1C#CCc1ccccc1`, for which the parasite survival is 5.77% (active).
In the case of `Nc1nc(F)nc2c1ncn2[C@H]1O[C@@H](CO)[C@H](O)[C@@H]1O`, the parasite survival was 30%.
On to `Nc1nc2c(ncn2COCCO)c(=O)[nH]1`, for which the parasite survival is 67.4%.
As for `COc1cc(Cc2cnc(N)nc2N)c2c(c1OC)OC(C1CC1)C=C2` (centres undefined), the parasite survival was 10.4% (active).
As to `O=C(c1cc(O)nc2ccccc12)N1CCN(c2ccccc2)CC1`, the parasite survival is 77.5%.
The result for `O=[N+]([O-])c1cn2c(n1)OC[C@@H](OCc1ccc(OC(F)(F)F)cc1)C2` reads 45.2%.
In the case of `CN(C)CCCOc1ccc(-c2ccc3ncc4c(c3c2)n(C2CCOCC2)c(=O)n4C)cn1`, the parasite survival is 50.5%.
Turning to `O=C(NCc1ccccc1Cl)c1cnc2ccccc2n1`, the parasite survival was 45.6%.
With `Cc1ccc(C)c(OCCCCCCN2C[C@H](O)[C@@H](O)[C@H](O)[C@H]2CO)c1`, the parasite survival was 62.8%.
The result for `COc1cc(C(C(=O)NC2CCCCC2)N(C(=O)Cc2c[nH]c3ccccc23)c2ccc(C(C)C)cc2)cc(OC)c1OC` (centres undefined) reads 46.5%; that for `CC(=O)NC[C@H]1CN(c2ccc(N3CCSCC3)c(F)c2)C(=O)O1`, 44%; that for `Oc1ccc(NCc2ccccc2OCc2ccccc2)cc1`, 39.5%.
As to `O=C(NCc1ccc(F)cc1)c1c(O)c2ncccc2[nH]c1=O`, the parasite survival was 75.5%.
Next, `C[C@@H](NC(=O)c1cccc(-c2cnc(-c3cc4ccccc4cn3)[nH]2)c1)c1ccc(F)cc1`: 11.6% (active).
Regarding `Fc1ccc(-c2nc(-c3c[nH]c4ccc(Br)cc34)[nH]c2-c2ccc(F)cc2)cc1`, the parasite survival was 36.6%.
With `N[C@H]1CCC[C@H]1C(=O)O`, the parasite survival was 78.4%.
Turning to `Cc1onc(-c2ccccc2)c1-c1ccc(S(N)(=O)=O)cc1`, the parasite survival was 74%.
`O=[N+]([O-])/C(Br)=C/c1ccc(Br)o1`: the parasite survival is 26.6%.
In the case of `Cc1c(N)cccc1Cn1ccc(OCCc2cccs2)cc1=O`, the parasite survival was 48.8%.
As for `O=C(CCc1ccc2c(c1)OCO2)NCc1ccc(-c2ccccc2F)cc1`, the parasite survival was 54.9%.
For `CC(C)(C)NC(=O)[C@@H]1C[C@@H]2CCCC[C@@H]2CN1C[C@@H](O)[C@H](Cc1ccccc1)NC(=O)[C@H](CC(N)=O)NC(=O)c1ccc2ccccc2n1`, the parasite survival was 39%.
The result for `C[C@@H](O)[C@H](N)C(=O)NS(=O)(=O)c1cccc(-c2ccc3[nH]ncc3c2)c1` reads 40.1%; that for `N#Cc1c(F)c(Cl)c(NCc2ccccc2)c(C#N)c1F`, 31.9%.
In the case of `Nc1nc(=O)c(Br)c(-c2ccccc2)[nH]1`, the parasite survival is 75.4%.
Regarding `Cc1c(OCC(F)(F)F)ccnc1C[S+]([O-])c1nc2ccccc2[nH]1` (centres undefined), the parasite survival was 45.7%.
Consider `O=C(Nc1ccccc1C(=O)O)c1cccc(Oc2ccccc2)c1`, for which the parasite survival was 39.4%.
For the compound `FC(F)(F)Oc1ccc(Nc2ccc3cccc(Cl)c3n2)cc1`, the parasite survival was 41.4%.
For the compound `O=C(O)c1cc(-c2ccccc2)nc2ccccc12`, the parasite survival was 67.9%.
As for `CC(Cc1ccccc1)C(=O)Nc1ccc(Cl)cc1C(=O)O` (centres undefined), the parasite survival was 42%.
For the compound `CCCNc1ccc(S(=O)(=O)Nc2cc(C)on2)cc1`, the parasite survival was 65.5%.
In the case of `O=C1NC(=O)C(Br)=C1Br`, the parasite survival was 35.2%.
